The antibiotic and cytotoxicity screens of Wong et al. (2023)
The campaign covered roughly 39,000 compounds. About 3,300 (8.5%) were called active. Shown is part of a subset that was picked to be rich in actives.

system: HepG2; assay: cytotoxicity call (relative viability < 0.9); conditions: 10 µM

SMILES	cytotoxicity call
C[C@@H]1CN([C@@H](C)CO)C(=O)c2cccc(NC(=O)CCCCCC(=O)Nc3ccccc3N)c2O[C@@H]1CN(C)Cc1ccc(Oc2ccccc2)cc1	active
O=C(NCc1cccc(F)c1)[C@H]1[C@H](CO)[C@H]2Cn3c(cccc3=O)[C@@H]1N2C(=O)c1cnccn1	inactive
C[C@H](CO)N1C[C@H](C)[C@@H](CN(C)Cc2ccc(-c3ccccc3)cc2)Oc2ccc(NC(=O)CCCCCC(=O)Nc3ccccc3N)cc2CC1=O	inactive
CO[C@H]1CN(C)C(=O)c2ccc(NS(=O)(=O)c3cn(C)cn3)cc2OC[C@@H](C)N(Cc2cccc(F)c2)C[C@@H]1C	inactive
C[C@H]1CN([C@@H](C)CO)C(=O)c2cccc(NC(=O)c3nc4ccccc4s3)c2O[C@H]1CN(C)Cc1ccc(C(F)(F)F)cc1	inactive
COC(=O)Nc1nc2cc(C(=O)c3ccc(F)cc3)ccc2[nH]1	active
C[C@@H]1CCCCO[C@H](CN(C)C(=O)NC2CCCCC2)[C@H](C)CN([C@@H](C)CO)C(=O)c2cc(NC(=O)Nc3ccc(C(F)(F)F)cc3)ccc2O1	inactive
Cc1ccc(S(=O)(=O)Nc2ccc3c(c2)C(=O)N([C@@H](C)CO)C[C@@H](C)[C@H](CN(C)CC2CCCCC2)OCCCC[C@@H](C)O3)cc1	inactive
COCCOC(=O)N1C(=O)[C@@]2(c3cc(C#Cc4ccc(OC)cc4)ccc31)[C@H](c1ccccc1OCCO)N1[C@H](c3ccccc3)[C@H](c3ccccc3)OC(=O)[C@H]1[C@@H]2C(=O)NC[C@H](O)c1ccccc1	inactive
COc1cccc(-c2ccc3c(c2)O[C@@H](CN(C)C(=O)C2CCC2)[C@@H](C)CN([C@H](C)CO)S3(=O)=O)c1	inactive
C[C@@H]1CCCCO[C@H](CN(C)Cc2ccc(C(F)(F)F)cc2)[C@H](C)CN([C@@H](C)CO)C(=O)c2cc(NC(=O)CCC(F)(F)F)ccc2O1	active
CCc1c(c/2[nH]c1/C=C/1\N=C(/C(=C/3\N=C(/C=C/4\N/C(=C2)C(=C4C)C=C)[C@@H](C)[C@@H]3CCC(=O)O)CC(=O)N[C@@H](CC(=O)O)C(=O)O)C(=C1C)C(=O)O)C	inactive
CN1CCN(C(=O)C[C@@H]2CC[C@H]3[C@@H](COc4ccc(NC(=O)c5cccs5)cc4C(=O)N3C)O2)CC1	inactive
C[C@@H]1CCCCO[C@H](CN(C)Cc2ccncc2)[C@H](C)CN([C@H](C)CO)C(=O)c2cc(NS(=O)(=O)c3ccc(Cl)cc3)ccc2O1	inactive
C[C@@H]1CCCCO[C@H](CN(C)Cc2ccc3c(c2)OCO3)[C@@H](C)CN([C@@H](C)CO)C(=O)c2cc(NC(=O)Nc3cccc4ccccc34)ccc2O1	active
C[C@@H]1CCCCO[C@@H](CN(C)Cc2ccc(Cl)c(Cl)c2)[C@@H](C)CN([C@@H](C)CO)C(=O)c2cc(NC(=O)Nc3ccc(F)cc3)ccc2O1	active
C[C@@H]1CCCCO[C@H](CN(C)C(=O)c2ccccc2)[C@H](C)CN([C@@H](C)CO)C(=O)c2cc(NC(=O)Nc3ccc(C(F)(F)F)cc3)ccc2O1	active
C[C@@H]1CN([C@H](C)CO)C(=O)c2cc(NS(=O)(=O)c3ccccc3)ccc2O[C@@H](C)CCCCO[C@H]1CN(C)C(=O)C1CCCCC1	inactive
NCCNc1cccc2ccccc12	inactive
CC(C)NCC(O)c1cc(O)cc(O)c1 (stereo not drawn)	active
COc1ccc(CN(C)C[C@@H]2Oc3ccc(NC(=O)Cn4cnnn4)cc3CC(=O)N([C@@H](C)CO)C[C@@H]2C)cc1	inactive
CNS(=O)(=O)c1ccc(Cl)c(C(N)=O)c1	inactive
C[C@H]1CCCCO[C@H](CN(C)Cc2ccc3c(c2)OCO3)[C@@H](C)CN([C@@H](C)CO)C(=O)c2cc(NS(=O)(=O)c3ccccc3)ccc2O1	inactive
Cc1ccc(S(=O)(=O)Nc2ccc3c(c2)C(=O)N([C@H](C)CO)C[C@H](C)[C@H](CN(C)S(=O)(=O)c2ccc(Cl)cc2)OCCCC[C@H](C)O3)cc1	inactive
Cc1cc(C(=O)Nc2cccc3c2O[C@@H](CN(C)S(=O)(=O)c2ccc(F)cc2)[C@@H](C)CN([C@H](C)CO)C3=O)n(C)n1	inactive

SMILES	cytotoxicity call
C[C@@H]1CN([C@H](C)CO)C(=O)c2cc(-c3ccc(C(=O)N(C)C)cc3)cnc2O[C@@H]1CN(C)C(=O)CN(C)C	inactive
C[C@@H]1CN([C@H](C)CO)C(=O)c2cc(NC(=O)Nc3cccc4ccccc34)ccc2O[C@H]1CN(C)C(=O)Nc1ccc(F)cc1	inactive
C[C@@H]1CCCCO[C@H](CN(C)C(=O)Nc2ccc(F)cc2)[C@H](C)CN([C@@H](C)CO)C(=O)c2cc(NC(=O)c3ccccc3)ccc2O1	inactive
C[C@@H]1CN([C@@H](C)CO)S(=O)(=O)c2ccc(Br)cc2O[C@@H]1CN(C)C(=O)NC1CCCCC1	inactive
C[C@H](CO)N1C[C@H](C)[C@H](CN(C)Cc2ccc(C(=O)O)cc2)Oc2c(NC(=O)C3CC3)cccc2C1=O	inactive
CN(C)CCCNC(=O)[C@H]1[C@H](CO)[C@H]2Cn3c(ccc(-c4ccncc4)c3=O)[C@@H]1N2C(=O)C1CC1	inactive
C[C@@H]1CN([C@@H](C)CO)C(=O)c2cc(NC(=O)Nc3ccc(F)cc3)ccc2O[C@H]1CN(C)Cc1ccc(Cl)c(Cl)c1	inactive
Cc1noc(C)c1NC(=O)Nc1ccc2c(c1)C(=O)N([C@H](C)CO)C[C@H](C)[C@H](CN(C)C(=O)Cc1ccccc1)OCCCC[C@H](C)O2	inactive
COc1ccc(S(=O)(=O)Nc2ccc3c(c2)CC(=O)N([C@H](C)CO)C[C@@H](C)[C@H](CN(C)Cc2ccc(C(=O)O)cc2)O3)cc1	inactive
CC(=O)N[C@@H]1C[C@H](O)[C@@H](O)CCC(=O)N[C@H](c2ccccc2)COC1=O	inactive
COc1cccc([C@@H](N)c2ccccc2)c1	inactive
CCC(=O)N1CCC[C@@H]1C(=O)O	inactive
C[C@@H]1CN([C@H](C)CO)C(=O)Cc2cc(NS(=O)(=O)c3ccc(F)cc3)ccc2O[C@H]1CN(C)S(=O)(=O)c1ccc(F)cc1	inactive
O=C(C[C@@H]1C[C@H]2c3cc(NC(=O)Nc4ccccc4F)ccc3O[C@H]2[C@@H](CO)O1)NCc1ccc(Oc2ccccc2)cc1	inactive
O=C(O[C@@H]1Cc2c(O)cc(O)cc2O[C@@H]1c1cc(O)c(O)c2c(=O)c(O)cc([C@H]3Oc4cc(O)cc(O)c4C[C@H]3O)c-2c1)c1cc(O)c(O)c(O)c1	active
O=C(CN1CCOCC1)NCC[C@H]1CC[C@@H](NC(=O)c2ccc3c(c2)OCO3)[C@@H](CO)O1	inactive
C[C@@H]1CCCCO[C@H](CN(C)C(=O)c2ccccc2)[C@H](C)CN([C@@H](C)CO)C(=O)c2cc(NS(=O)(=O)c3ccc(F)cc3)ccc2O1	inactive
C[C@@H]1CCCCO[C@@H](CN(C)C(=O)C2CCCCC2)[C@@H](C)CN([C@H](C)CO)C(=O)c2cc(NC(=O)Nc3ccc(F)cc3)ccc2O1	inactive
C[C@H]1CN([C@@H](C)CO)C(=O)c2cc(NC(=O)c3ccncc3)ccc2O[C@H]1CN(C)Cc1ccc(Oc2ccccc2)cc1	inactive
C[C@@H]1CCCCO[C@H](CN(C)C(=O)Nc2cccc3ccccc23)[C@@H](C)CN([C@H](C)CO)C(=O)c2cc(NS(=O)(=O)c3ccc(F)cc3)ccc2O1	active
Cc1ccccc1C(OCCN(C)C)c1ccccc1.O=C(O)CC(O)(CC(=O)O)C(=O)O (stereo not drawn)	inactive
C[C@H](O)C#Cc1ccc2c(c1)O[C@@H](CN(C)C(=O)c1ccncc1)[C@H](C)CN([C@@H](C)CO)S2(=O)=O	inactive
O=C(O)C[C@@H]1CC[C@@H]2[C@H](COC[C@H](O)CN2S(=O)(=O)c2ccc(F)cc2)O1	inactive
CCC(C)C(=O)OC1CCC=C2C=CC(C)C(CCC3CC(O)CC(=O)O3)C21 (stereo not drawn)	active
C[C@H](CO)N1C[C@H](C)[C@H](CN(C)S(=O)(=O)c2cccs2)OCCCC[C@H](C)Oc2ccc(NC(=O)C3CCCCC3)cc2C1=O	inactive

SMILES	cytotoxicity call
COc1ccc(S(=O)(=O)Nc2ccc3c(c2)CC(=O)N([C@H](C)CO)C[C@@H](C)[C@H](CN(C)S(=O)(=O)c2ccccc2)O3)cc1	inactive
NS(=O)(=O)c1ccccc1	inactive
C[C@@H]1CN([C@@H](C)CO)C(=O)c2cc(NC(=O)Nc3cccc4ccccc34)ccc2O[C@@H](C)CCCCO[C@H]1CN(C)C(=O)Nc1cccc2ccccc12	inactive
C[C@@H]1CCCCO[C@@H](CN(C)C(=O)Nc2ccccc2)[C@@H](C)CN([C@H](C)CO)C(=O)c2cc(NS(=O)(=O)c3ccc(Cl)cc3)ccc2O1	inactive
C[C@H](CO)N1C[C@H](C)[C@@H](CN(C)C(=O)c2cccc(F)c2)Oc2cc(-c3ccncc3)ccc2S1(=O)=O	inactive
C[C@@H]1CN([C@H](C)CO)C(=O)c2cccc(NC(=O)Nc3ccccc3)c2O[C@H]1CN(C)Cc1ccc(C(F)(F)F)cc1	active
C[C@@H]1CN([C@H](C)CO)C(=O)Cc2cc(NC(=O)CCC(F)(F)F)ccc2O[C@H]1CN(C)Cc1ccc(-c2ccccc2)cc1	active
C[C@@H]1CN([C@H](C)CO)C(=O)CCCn2nncc2CO[C@@H]1CN(C)C(=O)c1ccc(N2CCN(C)CC2)cc1	inactive
Cc1noc(C)c1NC(=O)Nc1cccc2c1O[C@@H](CN(C)Cc1ccc(C(F)(F)F)cc1)[C@@H](C)CN([C@H](C)CO)C2=O	inactive
C[C@@H]1CCCCO[C@@H](CN(C)C(=O)Cc2ccccc2)[C@@H](C)CN([C@@H](C)CO)C(=O)c2cc(NC(=O)Nc3ccc(C(F)(F)F)cc3)ccc2O1	inactive
Cc1noc(C)c1NC(=O)N(C)C[C@H]1OCCCC[C@@H](C)Oc2ccc(NC(=O)NC3CCCCC3)cc2C(=O)N([C@@H](C)CO)C[C@H]1C	inactive
C[C@H](CO)N1C[C@H](C)[C@@H](CN(C)S(=O)(=O)c2ccc(Cl)cc2)Oc2ccc(NC(=O)C3CC3)cc2CC1=O	inactive
C[C@@H]1CN([C@H](C)CO)C(=O)c2cc(NS(=O)(=O)c3ccccc3)ccc2O[C@@H](C)CCCCO[C@@H]1CN(C)Cc1ccc2c(c1)OCO2	active
C[C@@H]1CCCCO[C@@H](CN(C)S(C)(=O)=O)[C@H](C)CN([C@@H](C)CO)C(=O)c2cc(N(C)C)ccc2O1	inactive
COc1c(O[C@@H]2O[C@H](CO)[C@@H](O)[C@H](O)[C@H]2O)cc2oc(-c3ccc(O)c(O)c3)c(O)c(=O)c2c1O	inactive
O=C(NCCN1CCOCC1)c1ccc(Cl)c(S(=O)(=O)N2CCOCC2)c1	inactive
C[C@@H]1CCCCO[C@H](CN(C)Cc2ccc3c(c2)OCO3)[C@@H](C)CN([C@H](C)CO)C(=O)c2cc(NC(=O)Nc3cccc4ccccc34)ccc2O1	inactive
O=C(O)CCC(=O)Nc1ccccn1	inactive
C[C@@H]1CCCCO[C@@H](CN(C)CC2CCCCC2)[C@@H](C)CN([C@H](C)CO)C(=O)c2cc(NC(=O)CCCCCC(=O)Nc3ccccc3N)ccc2O1	inactive
C[C@@H]1CN([C@H](C)CO)C(=O)c2cc(NS(=O)(=O)c3ccc(Cl)cc3)ccc2O[C@@H](C)CCCCO[C@@H]1CN(C)C(=O)NC1CCCCC1	active
CC(C)(C)[S@](=O)N1Cc2cc(C(=O)NCc3ccncc3)nc(-c3cccc(-c4ccc(C#N)cc4)c3)c2[C@@H]1CCO	inactive
C[C@H]1CN([C@@H](C)CO)C(=O)c2cccc(NC(=O)Nc3cccc4ccccc34)c2O[C@H]1CN(C)C(=O)Nc1ccc(C(F)(F)F)cc1	active
CC(C)NC(=O)Nc1ccc2c(c1)C(=O)N([C@@H](C)CO)C[C@H](C)[C@@H](CN(C)C(=O)C1CCCCC1)OCCCC[C@H](C)O2	inactive
